GAA spleen mod – inhibits or activates alpha-glucosidase in human spleen homogenate. human spleen homogenate, 4-MU-alpha-glucoside fluorescence. Potency, µM (top dose mostly 79.9 µM), inactives show at the top dose activity change, negative = inhibition, most hits filed as inhibitors. 0.006% of 240,000 active. AID 2112;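 also: potency is read from the fitted curve at half-maximal effect; 0% = enzyme with vehicle and -100% = no enzyme basal signal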
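AC50 values come from Hill-equation fits of concentration-response data, normalized to no-enzyme and full-activity controls. Enzyme source: 1 ug human spleen homogenate; 1 mM fluorogenic 4-MU glucoside, pH 5.0 citrate buffer, 37 C, 40 min.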
GAA inhib – alpha-glucosidase (human) inhibition. P10253. purified human GAA, 4-MU-alpha-glucoside fluorescence. Potency, µM (top dose mostly 76.9 µM), inactives show top-dose activity change, negative = inhibition, most hits filed as inhibitors. 0.005% of 200,000 active. AID 1466;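 also: potency is read from the fitted curve at half-maximal effect; plate controls were uninhibited enzyme wells for no effect and no-enzyme background for full effect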
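Compounds are titrated up to 77 uM against 4 nM human enzyme. Substrate 4-methylumbelliferyl-alpha-D-pyranoside (400 uM) reacts 20 min at room temperature in pH 5.0 buffer; liberated 4-methylumbelliferone is read at 440 nm.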
N370S GC – N370S glucocerebrosidase modulation, Gaucher chaperone candidate. P04062. AID 2101. Potency, µM (top dose mostly 59.4 µM), without a hit: at the top dose activity change, negative = inhibition, usual class: inhibitors. 0.092% of 330,000 active. N370S GC spleen homogenate, 4MU-glucoside fluorescence;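 also: potency is read from the fitted curve at half-maximal effect; 0% = full enzyme activity and -100% = no enzyme basal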
aGal spleen mod – inhibitors or activators of human alpha-galactosidase in spleen homogenate. P06280. human spleen homogenate, 4MU-alpha-Gal fluorescence, 40 min. Potency, µM (top dose mostly 80 µM), for inactives: at the top dose activity change, negative = inhibition, hits mostly inhibitors. 0.008% of 240,000 active. AID 2107;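 also: potency is read from the fitted curve at half-maximal effect; 0% = enzyme with vehicle and -100% = no enzyme basal signal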
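Human spleen homogenate (1 ug) was the enzyme source, with 4-methylumbelliferyl-alpha-D-galactopyranoside (1 mM final) in pH 5.0 citrate buffer with 0.01% Tween-20. Compounds were titrated; after 40 min at 37C, NaOH/glycine stop, 4-MU fluorescence read; AC50 from Hill fits.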
GLA inh pH 4.5 – alpha-galactosidase A (human) inhibition, pH 4.5 | AID 1467 | purified enzyme, 4-MU-alpha-Gal fluorescence, pH 4.5 | activity change, negative = inhibition, % at 105 µM | 230,000 tested, under 10 active;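 also: 0% = full activity with enzyme and -100% = basal without enzyme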
Target sequence (P06280 whole entry, looked up): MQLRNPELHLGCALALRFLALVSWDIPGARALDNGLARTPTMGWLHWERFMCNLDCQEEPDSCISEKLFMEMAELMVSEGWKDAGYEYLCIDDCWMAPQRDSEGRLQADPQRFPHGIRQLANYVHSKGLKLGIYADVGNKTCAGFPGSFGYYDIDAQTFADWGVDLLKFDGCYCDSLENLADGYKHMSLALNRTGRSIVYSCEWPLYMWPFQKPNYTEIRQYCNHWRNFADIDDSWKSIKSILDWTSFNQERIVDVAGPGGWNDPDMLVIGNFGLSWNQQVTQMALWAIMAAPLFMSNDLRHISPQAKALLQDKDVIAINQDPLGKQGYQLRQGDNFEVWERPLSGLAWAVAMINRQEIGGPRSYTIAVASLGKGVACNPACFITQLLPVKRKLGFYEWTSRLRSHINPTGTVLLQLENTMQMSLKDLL
GAA glycogen mod – inhibitors or activators of human alpha-glucosidase glycogen cleavage | recombinant GAA, glycogen substrate, Amplex Red glucose oxidase fluorescence | 0.38% of 300,000 active | Potency, µM (top dose mostly 76.4 µM), inactives show at the highest dose activity change, negative = inhibition, actives largely listed as inhibitors | P10253;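 also: potency is read from the fitted curve at half-maximal effect; 0% = full enzyme reaction and -100% = no-enzyme basal signal; the screen sought inhibitors and activators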
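qHTS, 1536-well; enzyme 4 nM final; cpd up to 77 uM; substrate bovine liver glycogen 30 ug; 50 mM citrate/phosphate pH 5.0, 0.01% Tween-20; 37 C, 40 min; Amplex Red detection 45 min RT; Hill fit → AC50.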
Starred values were filed as active, the others as inactive; ? = inconclusive; . = no result given; [ ] = remark or other dose. A selection: hits, their analogues and other compounds. The true share with any hit is near 0.43%. Calls follow the shape of the dose curve; as a rule, active = well fitted curve in the direction sought with a large enough effect; inconclusive = small, poorly fitted or top-dose-only effect, or another doubt; inactive = no such curve, though single readings can be large; an effect the other way counts as inactive or inconclusive.

SMILES | GAA spleen mod | GAA inhib | N370S GC | aGal spleen mod | GLA inh pH 4.5 | GAA glycogen mod
Cc1cccc(CN2C(=O)c3ccccc3Sc3ccc(C(=O)NCCN4CCOCC4)cc32)c1 | 1% | -7% | 14µM* | 0% | -16 | -8%
CCOC(=O)c1[nH]c2ccccc2c1NC(=S)Nc1ccccc1C | -3% | -8% | 3% | 9% | 1 | 14µM*
CCN(C(=O)c1coc(=O)c(Br)c1)c1ccc2c(c1)OCO2 | 3% | ? | 15% | 19% | 19 | 18µM*
CC[C@H](C)[C@H](NC(=O)[C@H](Cc1ccc(O)cc1)NC(=O)[C@H](CCCNC(=N)N)NC(=O)[C@H](CCCNC(=N)N)NC(=O)[C@H](CC(C)C)NC(=O)[C@H](CCC(N)=O)NC(=O)[C@@H](NC(=O)[C@H](CCC(=O)O)NC(=O)[C@H](Cc1ccc(O)cc1)NC(=O)[C@H](CCC(N)=O)NC(=O)[C@H](C)NC(=O)[C@H](CCCNC(=N)N)NC(=O)[C@H](CCC(N)=O)NC(=O)[C@H](CCC(=O)O)NC(=O)[C@H](Cc1cnc[nH]1)NC(=O)[C@@H](NC(=O)[C@H](C)NC(=O)[C@H](Cc1ccc(O)cc1)NC(=O)[C@H](CC(=O)O)NC(=O)CNC(=O)[C@@H]1CCCN1C(=O)[C@H](Cc1ccc(O)cc1)NC(=O)[C@H](CCSC)NC(=O)[C@@H]1CCCN1C(=O)[C@H](CCC(=O)O)NC(=O)[C@H](CC(C)C)NC(=O)[C@@H]1CCCN1C(=O)[C@H](C)N)[C@@H](C)O)[C@@H](C)O)C(=O)N[C@@H](CC(N)=O)C(=O)N[C@H](C(=O)N[C@@H](CC(C)C)C(=O)N[C@H](C(=O)N[C@@H](CCCNC(=N)N)C(=O)N1CCC[C@H]1C(=O)N[C@@H](CCCNC(=N)N)C(=O)N[C@@H](Cc1ccc(O)cc1)C(N)=O)[C@@H](C)O)[C@@H](C)O | -4% | . | -6% | -24% | . | .
CCc1cc2c(Nc3ccc(O)cc3)nc(C)nc2s1 | . | . | 20µM* | . | . | .
COc1ccc(CNc2ccnc(-c3ccccc3OC)n2)c(OC)c1 | -1% | . | -12% | 0% | . | .
Oc1cccc(/C=N/N2CCN(c3ccccn3)CC2)c1 | 0% | . | 1% | 0% | -7 | ?
Cc1oc2cc(O)cc(C)c2c(=O)c1-c1cnn(-c2ccccc2)c1 | -7% | 0% | 11% | 0% | 6 | -6%
CC(C)([CH2][Sn]([CH2]C(C)(C)c1ccccc1)([CH2]C(C)(C)c1ccccc1)[O][Sn]([CH2]C(C)(C)c1ccccc1)([CH2]C(C)(C)c1ccccc1)[CH2]C(C)(C)c1ccccc1)c1ccccc1 | 5% | . | -1% | -5% | . | .
COc1c(-c2coc3cc4c(cc3c2=O)CC(O)C(C)(C)O4)ccc2c1C=CC(C)(C)O2 (stereo unspecified) | 9% | . | ? | 14% | -14 | .
COc1ccccc1CNc1nc(-c2cccnc2)nc2ccccc12 | -4% | . | ? | -9% | . | .
O[N+]1=CC=CCC1=S.On1ccccc1=S.[Zn] | -3% | . | 8% | -5% | 1 | .
CCN1CCN(C(CC(C)C)c2nnnn2CS(=O)(=O)c2ccc(C)cc2)CC1 (stereo unspecified) | -2% | 6% | 22µM* | -10% | -4 | 9%
CC(=O)n1c2ccccc2c2nc(NC(C)C)sc21 | 3% | -5% | -13% | -6% | -2 | -28%
O=c1c(-c2ccc(O)cc2)coc2cc(O[C@@H]3O[C@H](CO)[C@@H](O)[C@H](O)[C@H]3O)cc(O)c12 | 0% | . | -3% | -3% | . | .
Oc1ccc(N2CCN(c3ncnc4sc5c(c34)CCC5)CC2)cc1 | -4% | 0% | -18% | 17% | 5 | 14µM*
CSCC[C@H](NC(=O)[C@H](CC(C)C)NC(=O)[C@@H]1CCCN1C(=O)[C@H](Cc1ccccc1)NC(=O)[C@H](Cc1ccccc1)NC(=O)[C@@H]1CCC(=O)N1)C(N)=O | 12% | . | 3% | 14% | . | .
CCOc1cc(CNc2ccc(N(C)C)cc2)cc(Br)c1OCC(=O)NC(C)(C)C | -6% | ? | -8% | -19% | -27 | 20µM*
O=c1[nH]ncc(N/N=C\c2ccc(O)cc2O)c1Cl | -11% | -10% | -13% | -1% | -13 | 2.5µM*
O=C1Cc2cc(S(=O)(=O)N3CCN(c4ccc(O)cc4)CC3)ccc2N1 | . | . | . | . | . | 6.7µM*
O=C(O)CNC(=O)c1ccc([N+](=O)[O-])cc1 | -4% | . | 0% | -2% | . | .
N#Cc1cccc(CS(=O)(=O)c2nnnn2C2CCCCC2)c1 | 1% | . | 10% | 7% | -6 | .
Clc1ccc(-c2nc3ccccn3c2Nc2ccc3c(c2)OCCO3)s1 | . | . | . | . | . | 10µM*
CC(=O)c1ccc(N2CCN(c3ccc(C(N)=O)cc3[N+](=O)[O-])CC2)cc1 | 4% | 6% | -16% | 13% | -2 | -3%
O=C1CC(Nc2ccc(N3CCOCC3)cc2)C(=O)N1c1cccc(C(F)(F)F)c1 (stereo unspecified) | -1% | -2% | -5% | 4% | 2 | 25µM*
SMILES | GAA spleen mod | GAA inhib | N370S GC | aGal spleen mod | GLA inh pH 4.5 | GAA glycogen mod
O=C(CN1C(=O)c2ccccc2S1(=O)=O)c1ccc(O)c(O)c1 | 0% | . | -6% | -2% | 3 | 14µM*
CC(C)N1C(=O)CC(Nc2ccc(N3CCOCC3)cc2)C1=O (stereo unspecified) | -2% | -6% | . | 1% | -13 | 25µM*
COc1cc(C(C)C)c2c(c1)S(=O)(=O)N(COc1cc(=O)n3cccc(OCCN4CCCCC4)c3n1)C2=O | 0% | . | ? | 6% | . | .
CC(=O)c1ccc(N2CCN(S(=O)(=O)c3ccc4c(c3)CC(=O)N4)CC2)cc1 | . | . | -12% | . | . | 0.52µM*
CCOc1c(Br)cc(CNc2ccc(N3CCN(C(C)=O)CC3)cc2)cc1OC | -1% | . | -29% | 1% | -9 | 32µM*
O=C1/C(=C\c2ccc(O)c(O)c2)C(c2ccccc2)=NN1c1ccccc1 | -2% | 4% | 4% | 2% | -1 | 4µM*
Cc1c(NC(=O)Nc2c(Cl)cccc2Cl)c(=O)n(-c2ccccc2)n1C | 3% | . | 0% | 7% | 5 | -6%
C=CCNC(=S)NNc1nc(N2CCCC2)nc(N2CCCC2)n1 | . | . | -1% | . | . | ?
CCNc1ccc(S(=O)(=O)N(C)C)cc1NCC(=O)Nc1ccc(Br)cc1F | -5% | 0% | 9% | 4% | 0 | ?
O=C(CSc1nncs1)NCCCc1ccccc1 | 3% | ? | 2% | -3% | -5 | 10µM*
Cc1c(NC(C)c2ccccc2O)c(=O)n(-c2ccccc2)n1C (stereo unspecified) | -3% | -2% | -11% | 7% | -2 | 28µM*
O=C(NNc1nc2cc3c(cc2s1)OCCO3)c1ccc(F)cc1 | 2% | -7% | -3% | -5% | -5 | 24%
C(=N\N1CCN(C2c3ccccc3-c3ccccc32)CC1)/c1cccnc1 | -9% | -5% | . | -7% | -2 | -20%
CCN(CC)c1ccc(-c2nc3cnccn3c2NC2CCCC2)cc1 | -7% | 3% | 10% | 12% | -25 | 9.9µM*
